Reference: PubChem BioAssay (NCI)
The panel holds about 79,000 compounds, 15% with a hit somewhere; the sample as a whole holds those more often. Rule as the data show it: active = growth inhibition above about 70%; inactive = the rest.

How the values were obtained:
[1] = NCI Yeast Anticancer Drug Screen. Data for the rad50 strain (AID 155);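 also: 0% = growth of vehicle-only cultures of the same strain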; details: S. cerevisiae rad50 strain growth inhibition; at 50.0 µM; active compounds read high
In short: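 Genetically altered yeast (DNA repair pathway); compound treatment; growth inhibition vs vehicle ctrl.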

[2] = NCI Yeast Anticancer Drug Screen. Data for the mec2-1 strain (AID 157); details: S. cerevisiae mec2-1 strain, at 50.0 µM, active compounds read high
In short: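 Strain: mec2-1 (DNA repair/cell cycle alteration). Compound exposure, then growth measured; inhibition expressed relative to vehicle.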

[3] = NCI Yeast Anticancer Drug Screen. Data for the cln2 rad14 strain (AID 165);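 also: 0% = growth equal to vehicle treated cultures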; details: S. cerevisiae cln2 rad14 strain, at 50.0 µM, active compounds read high
In short: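 Compounds are applied to the cln2 rad14 yeast strain, and growth is then compared with that of vehicle-treated cultures to give inhibition.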

[4] = NCI Yeast Anticancer Drug Screen. Data for the bub3 strain (AID 167); details: S. cerevisiae bub3 mutant strain, at 50.0 µM, active compounds read high
In short: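 Yeast carrying a defined mutation is treated with each compound, and growth is compared with that of vehicle-exposed cells to give inhibition.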

[5] = NCI Yeast Anticancer Drug Screen. Data for the mlh1 rad18 strain (AID 175); details: S. cerevisiae mlh1 rad18 strain growth inhibition; at 50.0 µM; active compounds read high
In short: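 Read-out is yeast growth inhibition, calculated against vehicle-only controls. The compound was applied to a strain engineered with DNA damage repair alterations.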

Measured: growth inhibition

C/C(=N\NC(N)=O)C1CCCc2ccccc21 (stereo not given)
inactive: [1] 2.45% | [2] -15.3% | [3] -6.55% | [4] -10.3% | [5] 10.2%

CC(C)CCCC(C)C1CCC2C3CCC4=CCCCC4(C)C3CCC12C (stereo not given)
inactive: [1] 4.6% | [2] 33% | [3] 33.1% | [4] 2.45% | [5] 50.7%

CCCCC1(N=[N+]=[N-])C(=O)c2cccc3c2N(CCC3)C1=O (stereo not given)
inactive: [1] 48.8% | [2] 30.9% | [3] 3.1% | [4] 15.6% | [5] 61.5%

CC1CCC(OC(=O)CC#N)CC1 (stereo not given)
inactive: [1] -2.15% | [2] -7.2% | [3] 3.45% | [4] 2.35% | [5] -6.15%

O=C(O)CC(c1ccccc1Cl)C(CC(=O)O)c1ccccc1Cl (stereo not given)
inactive: [1] 5.55% | [2] -1.55% | [3] 11.6% | [4] -1.05% | [5] 3.4%

COc1cc(CC2C(=O)NC(=O)NC2=O)ccc1OCc1ccccc1
inactive: [1] 17.8% | [2] -7.75% | [3] -19.4% | [4] -21.4% | [5] -47%

O=C(N=C1[Se]C(=Nc2ccccc2)C(=Nc2ccccc2)N1c1ccc(Cl)cc1)c1ccccc1
inactive: [1] -13.8% | [2] -10.4% | [3] -22.9% | [4] -9.25% | [5] -21.4%

Nc1nc(N)c(CCCCc2ccc([N+](=O)[O-])cc2)c(N)n1
inactive: [1] -1.05% | [2] 21.1% | [3] -9.95% | [4] -1.4% | [5] -21.3%

CCOC(=O)C1CCC(=O)N1Cc1c[nH]c2ccccc12 (stereo not given)
inactive: [1] 3.2% | [2] -12.7% | [3] 1% | [4] 21.4% | [5] -14.7%

Cc1nc2ccccc2c(=O)o1
inactive: [1] -12.2% | [2] 7.05% | [3] 15.1% | [4] -5.65% | [5] -21%

c1ccc(-c2ccc(-c3c(-c4ccccc4)ccc(-c4ccccc4)c3-c3ccccc3)cc2)cc1
inactive: [1] 20.8% | [2] -0.7% | [3] 20.9% | [4] -2.85% | [5] -1.4%

Cc1cc(N(CCO)CCO)c2ccc3cc4ccccc4cc3c2n1
inactive: [1] 38.5% | [2] 16.6% | [3] 8.3% | [4] 18.3% | [5] 23.9%

COc1ccc(-c2c3ccccc3c(-c3ccc(OCCCCCBr)cc3)c3ccccc23)cc1
inactive: [1] -10.4% | [2] -10.7% | [3] -30.1% | [4] -22.5% | [5] 1.4%

O=C(Cc1ccccc1)N(c1ccccc1)c1ccccc1
inactive: [1] 23.5% | [2] -9.25% | [3] 14.7% | [4] 49.9% | [5] 5.9%

O=c1ccc2ccc(OP(=O)(O)O)cc2o1
inactive: [1] -12.4% | [2] -15.1% | [3] 14.1% | [4] -34.7% | [5] 19.6%

CCOC(=O)C(NC(=O)c1ccccc1)(N1CCOCC1)C(F)(F)F (stereo not given)
inactive: [1] 25.3% | [2] -20.1% | [3] 15.8% | [4] -3.45% | [5] -44.9%

COc1cc2c(c(Cl)c1OC)CCN(C)CC2c1ccccc1 (stereo not given)
inactive: [1] -5.25% | [2] -15.3% | [3] -9.5% | [4] -1.45% | [5] 1.85%

Cc1cc(C)c(-c2cc(C(O)C3OC4OC(C)(C)OC4C3O)on2)c(C)c1 (stereo not given)
inactive: [1] 15.3% | [2] -0.9% | [3] 9.25% | [4] 0.8% | [5] 0.3%

COC(C)(C)C(Br)C(=O)OCC(=O)c1ccc(Br)cc1 (stereo not given)
inactive: [1] 25.9% | [2] -0.3% | [3] 20.6% | [4] 0.8% | [5] 13.3%

c1ccc2c(c1)ncc1cccn12
inactive: [1] 5.15% | [2] -10.9% | [3] 3.45% | [4] 7.7% | [5] 1.25%

N#CSCc1ccc(CSC#N)c(Br)c1
inactive: [1] 20.2% | [2] 14.9% | [3] 18.6% | [4] 10.4% | [5] 43.4%

O=C(O)c1ccccc1Nc1nc2ccccc2o1
inactive: [1] -1.85% | [2] 2.15% | [3] -26.6% | [4] 15.2% | [5] 0.25%

CC12CCC(O)CC1=CCC1C2CCC2(C)C1CCC21SCCS1 (stereo not given)
inactive: [1] 2.35% | [2] 9.7% | [3] 14.4% | [4] 13.8% | [5] 13%
